A short description of experiment [1]: NCI Yeast Anticancer Drug Screen. Data for the rad50 strain (AID 155).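 Also: 0% = growth of vehicle-only cultures of the same strain.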 The settings on record: S. cerevisiae rad50 strain growth inhibition; at 50.0 µM; hits give high values. Put shortly:
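Genetically altered yeast (DNA repair pathway); compound treatment; growth inhibition vs vehicle ctrl.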

A short description of experiment [2]: NCI Yeast Anticancer Drug Screen. Data for the mec2-1 strain (AID 157). The settings on record: S. cerevisiae mec2-1 strain, at 50.0 µM, hits give high values. Put shortly: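 Vehicle-treated cultures served as reference for growth inhibition of compound-exposed mec2-1 yeast.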
Experiment [3] is described as follows: NCI Yeast Anticancer Drug Screen. Data for the sgs1 mgt1 strain (AID 161).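 Also: 0% = growth of cultures given vehicle only.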 Conditions: S. cerevisiae sgs1 mgt1 strain, at 50.0 µM, hits give high values. In a few lines:
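Read-out: growth inhibition vs vehicle controls. Cells: mutant yeast strain deficient in DNA damage repair.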

Experiment [4] in a line: NCI Yeast Anticancer Drug Screen. Data for the cln2 rad14 strain (AID 165).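 Also: 0% = growth equal to vehicle treated cultures.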 The settings on record: S. cerevisiae cln2 rad14 strain, at 50.0 µM, hits give high values. In a few lines: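 Each compound was tested on cln2 rad14 yeast. Inhibition of growth was calculated against vehicle-exposed controls.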
Experiment [5] is described as follows: NCI Yeast Anticancer Drug Screen. Data for the bub3 strain (AID 167). Conditions: S. cerevisiae bub3 mutant strain, at 50.0 µM, hits give high values. In a few lines:
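Yeast carrying a defined mutation is treated with each compound, and growth is compared with that of vehicle-exposed cells to give inhibition.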

A short description of experiment [6]: NCI Yeast Anticancer Drug Screen. Data for the mlh1 rad18 strain (AID 175). Conditions: S. cerevisiae mlh1 rad18 strain growth inhibition; at 50.0 µM; hits give high values. Put shortly:
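Vehicle-treated cultures served as the reference for growth inhibition in a yeast strain carrying DNA damage repair alterations exposed to each compound.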

This is part of a sample that, as a whole, favours compounds with a hit. Of some 79,000 tested, about 15% had one in any assay. Unmarked numbers belong to inactive results. The source made the active and inactive calls. Rule as the data show it: active = growth inhibition above about 70%; inactive = the rest.

Consider `CSc1nc(SC)c2cnn(C3OC(CO)C(O)C3O)c2n1` (stereo unspecified), for which the growth inhibition in experiment [1] was 12%; in experiment [2] it was -1.1%; in experiment [3] it was 20.9%; in experiment [4], 3.25%; in experiment [5] it was 16.4%; in experiment [6] it was 33.4%.
In the case of `Cn1c(=O)c(N=Nc2c(=O)n(C)c(=O)n3c2[nH]c2ccccc23)c2[nH]c3ccccc3n2c1=O`, the growth inhibition is -2.1% in experiment [1]; 17.1% in experiment [2]; 7.4% in experiment [3]; -27.4% in experiment [4]; -10.7% in experiment [5]; 12.2% in experiment [6].
On to `CCC1(CC)SCC(C)(O)NC1=O` (stereo unspecified), for which the growth inhibition in experiment [1] was 1.95%; in experiment [2], -12.5%; in experiment [3], -7.15%; in experiment [4], -35.4%; in experiment [5], -10.6%; in experiment [6] it was -4.75%.
As to `O=C(c1ccccc1)c1cccc(C(=O)c2ccccc2)n1`, the growth inhibition is -7.5% in experiment [1]; -12.7% in experiment [2]; -17.7% in experiment [3]; 1.9% in experiment [4]; -13.8% in experiment [5]; -8.55% in experiment [6].
Consider `c1cc2c3c(cc4c(c3c1)CCCC4)CC2`, for which the growth inhibition in experiment [1] is -6.95%; in experiment [2], -20.9%; in experiment [3], -12.9%; in experiment [4], -23.6%; in experiment [5], 5.45%; in experiment [6], -4.75%.
In the case of `CCOC(=O)c1c(-c2ccc([N+](=O)[O-])cc2)c(/C=N\O)n(-c2ccccc2)c1C`, the growth inhibition is 1.45% in experiment [1]; 6.7% in experiment [2]; 3.3% in experiment [3]; -17% in experiment [4]; -1.95% in experiment [5]; 20% in experiment [6].
As for `CC(C)Nc1ncnc2c1cnn2-c1ccccc1`, the growth inhibition in experiment [1] was -5.9%; in experiment [2], -17.1%; in experiment [3], 0.65%; in experiment [4], -57.7%; in experiment [5], 13.5%; in experiment [6], -11.3%.
With `O=C1CCCC2(c3ccc([N+](=O)[O-])cc3)C1C1C(=O)CCCC12c1ccc([N+](=O)[O-])cc1` (stereo unspecified), the growth inhibition is 44% in experiment [1]; -0.6% in experiment [2]; 14.2% in experiment [3]; 12.6% in experiment [4]; 5.4% in experiment [5]; 5.5% in experiment [6].
For the molecule `CCN(CC)c1cccc(C(=O)OCCNCC(C)C)c1`, the growth inhibition in experiment [1] is -9.7%; in experiment [2] it was 0.85%; in experiment [3] it was 5.05%; in experiment [4], -39.7%; in experiment [5], 49.1%; in experiment [6], 10.8%.
As for `CCOC(=O)Cn1nnnc1N`, the growth inhibition in experiment [1] is -3.4%; in experiment [2] it was 23.6%; in experiment [3], -5.2%; in experiment [4], -21.9%; in experiment [5] it was -13.8%; in experiment [6] it was 30.6%.
In the case of `CCOC(=O)C(C(=O)OCC)C(C(=O)OCC)C(=O)OCC`, the growth inhibition in experiment [1] is -22.7%; in experiment [2], 4.45%; in experiment [3], -6.2%; in experiment [4], -9.65%; in experiment [5], -14.5%; in experiment [6], -9.05%.
With `Cc1ccc2c(c1)C(c1ccccc1)(c1ccccc1)OC2`, the growth inhibition in experiment [1] was 8.65%; in experiment [2], 41.4%; in experiment [3], 9.45%; in experiment [4] it was -10.8%; in experiment [5] it was 10.4%; in experiment [6] it was 13.6%.
Turning to `CN(C)S(=O)(=O)c1c(N)ncn1C`, the growth inhibition in experiment [1] was 12.7%; in experiment [2], 6.85%; in experiment [3], -9.1%; in experiment [4], 7.25%; in experiment [5], 9.65%; in experiment [6], 5%.
With `Oc1ccc2cc(O)ccc2c1`, the growth inhibition was -5.45% in experiment [1]; -25.6% in experiment [2]; -1.7% in experiment [3]; -7.8% in experiment [4]; -20.4% in experiment [5]; -5.85% in experiment [6].
As to `CN(C)C(=O)CCOc1ccccc1`, the growth inhibition in experiment [1] is 0.55%; in experiment [2], -12.6%; in experiment [3], -18.9%; in experiment [4], -56.3%; in experiment [5], -7.05%; in experiment [6], -7.2%.
Regarding `Cc1ccc(-c2nc(-c3nccc4ccccc34)oc2-c2ccccc2)cc1`, the growth inhibition in experiment [1] was -6%; in experiment [2], 0.45%; in experiment [3], -45.4%; in experiment [4], -28.4%; in experiment [5] it was -29.7%; in experiment [6], 5.2%.
With `CC1=C2N3C[C@@H](n4c(=O)n(C)c(=O)n43)C23CCC1n1c(=O)n(C)c(=O)n13`, the growth inhibition was -7.1% in experiment [1]; -0.85% in experiment [2]; 17.9% in experiment [3]; 7% in experiment [4]; -7.9% in experiment [5]; -9.95% in experiment [6].
Regarding `COc1c(O)c2c3c(cc(C)cc3c1C(C)C)OC2`, the growth inhibition is 93.3% (active) in experiment [1]; 94.5% (active) in experiment [2]; 94.3% (active) in experiment [3]; 93.1% (active) in experiment [4]; 93.4% (active) in experiment [5]; 93.1% (active) in experiment [6].
Regarding `CCC(C)(O)P(=O)(O)O` (stereo unspecified), the growth inhibition was 5.15% in experiment [1]; 7.1% in experiment [2]; 0.35% in experiment [3]; -30.4% in experiment [4]; 0.85% in experiment [5]; 7.6% in experiment [6].
With `Nc1nc(=O)n(C2OC(CO)C(O)C2Cl)cc1I` (stereo unspecified), the growth inhibition is 10.4% in experiment [1]; -3.8% in experiment [2]; 1.1% in experiment [3]; -5.1% in experiment [4]; 7.8% in experiment [5]; -0.75% in experiment [6].
As for `CC(=O)NC(NC(C)=O)c1ccccc1`, the growth inhibition in experiment [1] was -16.6%; in experiment [2], -8.5%; in experiment [3] it was -5.45%; in experiment [4] it was -8.55%; in experiment [5], -26.4%; in experiment [6], -20.5%.

The record behind these values is PubChem BioAssay (NCI).
